Hit rate of the full screen: of about 220,000 compounds, about 830 (0.38%) were called active. For the sample, actives were picked, then their nearest neighbours and some compounds at random. A number with no mark means an inactive call. The rule behind the calls is not given here.
Target: Regulator of G-protein signaling 16 (Homo sapiens) + Guanine nucleotide-binding protein G(o) subunit alpha (Homo sapiens) (UniProt O15492+P09471)
Experiment: modulators of RGS16 binding to Galphao, primary screen, biochemical, human proteins, multiplexed bead flow cytometry (AID 1441);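 note: Galphao activated by GDP with aluminum fluoride before binding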
Details: bead-based flow cytometry RGS16-Galphao binding, fluorescence; at 10 µM; actives lie on both sides

Sequence of Regulator of G-protein signaling 16 (Homo sapiens) + Guanine nucleotide-binding protein G(o) subunit alpha (Homo sapiens) (O15492 whole entry, looked up): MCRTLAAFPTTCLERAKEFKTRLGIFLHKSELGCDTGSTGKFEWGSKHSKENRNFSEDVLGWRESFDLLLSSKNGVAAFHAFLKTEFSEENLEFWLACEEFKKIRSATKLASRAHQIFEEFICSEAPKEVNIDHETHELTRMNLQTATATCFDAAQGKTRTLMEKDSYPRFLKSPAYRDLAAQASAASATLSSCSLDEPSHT
Sequence of Regulator of G-protein signaling 16 (Homo sapiens) + Guanine nucleotide-binding protein G(o) subunit alpha (Homo sapiens) (P09471 whole entry, looked up): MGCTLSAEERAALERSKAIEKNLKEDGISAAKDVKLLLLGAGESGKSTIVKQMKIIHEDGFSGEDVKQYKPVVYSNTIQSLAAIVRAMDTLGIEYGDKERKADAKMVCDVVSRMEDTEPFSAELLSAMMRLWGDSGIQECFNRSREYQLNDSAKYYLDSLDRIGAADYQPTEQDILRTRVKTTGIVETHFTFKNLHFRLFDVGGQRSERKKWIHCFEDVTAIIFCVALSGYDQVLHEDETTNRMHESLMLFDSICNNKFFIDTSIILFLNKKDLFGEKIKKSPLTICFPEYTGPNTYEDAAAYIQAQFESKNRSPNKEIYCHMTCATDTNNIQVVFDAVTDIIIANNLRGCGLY

| SMILES | binding response (% of control) |
| --- | --- |
| S=c1[nH]nc(-c2cccs2)n1/N=C/c1cn(-c2ccccc2)nc1-c1ccc(Cl)cc1 | 98.8% |
| CCSc1ccccc1C(=O)NCc1ccc(OC)cc1 | 98.1% |
| O=C(COC(=O)c1ccncc1)c1ccccc1 | 104% |
| N#Cc1c(N2CCCCC2)nc(N)c2c(N)nc(SCC(=O)O)cc12 | 114% |
| O=c1c(-c2ccc(Cl)cc2)[n+]([O-])c2ccccc2n1OCc1nc2ccccc2[nH]1 | 108% |
| Cc1cc(C(=O)OCC(=O)Nc2nccs2)c2ccccc2n1 | 99% |
| Cc1cccc(CN2CCN(Cc3cnn(-c4ccccc4F)c3)CC2CCO)n1 (centres undefined) | 101% |
| O=[N+]([O-])C(=c1ccc2c(c1)N1C3=C(CCCC3)CC3CCCCC31N=2)[N+](=O)[O-] (centres undefined) | 20.9% (active) |
| CCCNC(=O)c1c(Cl)cnn1-c1ccc(C)cc1 | 99.5% |
| O=C(CSc1cccc[n+]1[O-])c1ccc(-c2ccccc2)cc1 | 104% |
| CCC(=O)Nc1c(S(=O)(=O)c2ccccc2)c2nc3ccccc3nc2n1Cc1ccccc1 | 13.9% (active) |
| NS(=O)(=O)c1cccc(NC(=O)CSc2nc3ccccc3n2-c2ccccc2)c1 | 105% |
| C=CCNC(=O)/C(=C\c1cccc([N+](=O)[O-])c1)NC(=O)c1ccccc1 | 98% |
| S=c1[nH]nc(-c2cc(-c3ccccc3)n[nH]2)n1/N=C/c1c2ccccc2cc2ccccc12 | 97.7% |
| CN(C)CCNC(=O)/C(=C/c1cccc([N+](=O)[O-])c1)NC(=O)c1ccccc1 | 219% [activator] (active) |
| CN(C(=O)COC(=O)c1cc(-c2ccco2)nc2ccccc12)C1CCS(=O)(=O)C1 (centres undefined) | 89.7% |
| O=C(O)c1ccccc1C(=O)Nc1ccccc1[N+](=O)[O-] | 96.6% |
| COC(c1ccccc1)c1nnc(CCC(=O)N2CCN(CCOc3ccccc3)CC2)o1 (centres undefined) | 101% |
| Cc1ccc(-n2c(SCC(=O)Nc3ncc(Cl)cc3Cl)nc3ccccc32)cc1 | 13.7% (active) |
| Cc1ccc(SCC2=NNC(=O)C2)cc1 | 110% |
| O=C(CN1CCCCCC1)N1c2ccccc2Sc2ccc(C(F)(F)F)cc21 | 81.4% |
| CCOC(=O)CSc1nc(C)c(Oc2ccc(Cl)cc2Cl)c(=O)[nH]1 | 101% |
| Nc1ccc(OCC(O)C[n+]2ccc(CCS(=O)(=O)[O-])cc2)cc1 (centres undefined) | 97.6% |
| CC(=O)N(CN1C(=O)C2C3C=CC(C3)C2C1=O)c1cccc(Cl)c1 (centres undefined) | 104% |

| SMILES | binding response (% of control) |
| --- | --- |
| Cc1ccc(N2C(=O)C3C(c4ccccc4)(C2=O)C3(c2ccccc2)c2ccccc2)cc1 (centres undefined) | 13.2% (active) |
| O=C(Nc1ccc2cn[nH]c2c1)c1ccc(S(=O)(=O)N2CCOCC2)cc1 | 92.3% |
| COc1ccc(CNC(=O)C2CCC(CNc3c(N4CCOCC4)c(=O)c3=O)CC2)cc1 (centres undefined) | 104% |
| COc1cccc(OC)c1OCCN1CCN(C(=O)c2ccco2)CC1 | 101% |
| COc1cc(C(=O)Nc2cc(C(F)(F)F)ccc2N2CCOCC2)ccc1O | 9.57% (active) |
| O=C(Nc1cccc(-c2nc3ccccc3[nH]2)c1)c1ccc(C(=O)Nc2cccc(-c3nc4ccccc4[nH]3)c2)cc1 | 219% [activator] (active) |
| CCOc1ccccc1NC(=O)c1cc(S(=O)(=O)N2CCC3(CC2)OCCO3)ccc1F | 4.15% (active) |
| Cc1ccc(N2C(=O)C3CC3C2=O)cc1 (centres undefined) | 101% |
| CCC(C)(C)NC(=O)C(c1cccc(OC)c1OC)N(CC(C)C)C(=O)CCC(=O)Nc1cc(C)on1 (centres undefined) | 105% |
| COc1cc(OC)cc(C(=O)NCCSCc2ccco2)c1 | 97.1% |
| Cc1cc(NC(=O)COc2ccc(Cl)cc2Cl)n(CCC#N)n1 | 93.4% |
| COc1ccc(-c2nn(-c3ccccc3)cc2/C=N/Nc2ccccn2)cc1OC | 112% |
| COc1ccccc1C1CCN(C(=S)Nc2ccc(Br)cc2)CC1 | 98% |
| Cc1ccc(Cn2c(SCC(=O)N/N=C/c3ccccc3OCC(=O)O)nc3ccccc32)cc1 | 99.5% |
| Cc1ccc(-n2c(Cc3cccs3)nnc2SCC(=O)OC(C)C)cc1 | 103% |
| Clc1ccc(C2CC(c3cccs3)n3ncnc3N2)cc1Cl (centres undefined) | 103% |
| NC(=O)Cc1ccc2sc(-c3ccccc3)nc2c1 | 23.6% (active) |
| CCCC[C@@H]1CN=C(N)N1CCc1cc(C(F)(F)F)cc(C(F)(F)F)c1 | 100% |
| Cc1cc(C)n(CC(O)CN(c2ccccc2)S(=O)(=O)c2ccc3ccccc3c2)n1 (centres undefined) | -6.51% (active) |
| CCOC(=O)C1Sc2[nH]c(=O)sc2C(c2ccc(Cl)cc2)C1C(=O)OCC (centres undefined) | -39.2% (active) |
| COc1ccc(/C=N/n2nnnc2N)cc1OC | 125% |
| CC(C)c1nc(CNC(=O)CC2C(=O)NCCN2Cc2ccoc2)cs1 (centres undefined) | 105% |
| CCC(C)N(C(=O)COC(=O)C1C(C(=O)OC)=C(C)NC(C)=C1C(=O)OC)C1CCS(=O)(=O)C1 (centres undefined) | 104% |
| COC(=O)C1=C(Nc2ccc(C)cc2)C=C(C)C(C(=O)OC)C1c1ccc(F)cc1 (centres undefined) | 109% |

| SMILES | binding response (% of control) |
| --- | --- |
| O=C(NCCc1ccccc1)/C(=C\c1ccc([N+](=O)[O-])cc1)NC(=O)c1ccccc1 | 101% |
| CCN(CC(=O)Nc1ccc(Cl)c(S(=O)(=O)N(C)C)c1)Cc1nc2ccccc2c(=O)[nH]1 | 107% |
| CC(C)=NN1C(=O)c2ccccc2NC1(C)C | 120% |
| COc1ccc(CCNC(=O)c2ccc(CS(=O)(=O)c3ccc(Br)cc3)o2)cc1OC | 107% |
| COc1ccc(-n2c(SCC(=O)OC(C)C)nnc2-c2ccccn2)cc1 | 242% [activator] (active) |
| O=C(NCCc1c[nH]c2ccc(Cl)cc12)c1ccc([N+](=O)[O-])cc1 | 112% |
| COc1cccc(C(=O)NNC(=O)c2ccccc2Br)c1 | 105% |
| COc1ccc(-c2nn(-c3ccccc3)cc2C(=O)Nc2nc(CC(C)=O)ns2)cc1 | 95.8% |
| O=c1[nH]c2ccccc2s1 | 23% (active) |
| COc1ccc(C(=O)C[n+]2ccc(N)c(C)c2C)cc1 | 99.8% |
| Cc1nn(-c2ccccc2)c(C)c1C(=O)OCC(=O)NC(=O)NC1CCCCC1 | 98.5% |
| Nc1ccc(C(=O)OCC(=O)NC2CCCc3ccccc32)cc1[N+](=O)[O-] (centres undefined) | 98.8% |
| CCc1cccc(C)c1NC(=S)N(CCCN1CCN(C)CC1)Cc1cccs1 | 105% |
| O=C(OCC(=O)N1CCN(C(=O)c2ccco2)CC1)c1ccccc1Cc1ccccc1 | 82.8% |
| Cc1cc(F)ccc1S(=O)(=O)Nc1ncnc2scc(-c3ccc(F)cc3)c12 | 95.8% |
| Oc1ccc2ccccc2c1N=Nc1nccs1 | 99.9% |
| Cc1c(C(=O)Nc2ccccc2Cl)oc2ccc(S(=O)(=O)N3CCC4(CC3)OCCO4)cc12 | 107% |
| O=C(OCc1ccc(Br)cc1)c1cccc(-c2nnc(-c3ccccc3)o2)c1 | 102% |
| Oc1ccc(N=Nc2nccs2)c(O)c1 | -16.2% (active) |
| CC(C)Oc1ccc(CCc2nnc(SCC(=O)O)n2-c2ccccc2)cc1 | 99.7% |
| Cc1cc(C(=O)N/N=C/c2cc([N+](=O)[O-])cc(C)c2O)n[nH]1 | 78.3% |
| COc1ccc(C(CC(=O)N2CCN(c3ccccc3)CC2)c2c(O)cc(OC)cc2OC)cc1 (centres undefined) | 99.5% |
| Cc1cc(OCCN2CCCC2)cc(C(C)C)c1 | 93.3% |
| O=C1C2C3C=CC(C3)C2C(=O)N1c1ccc(S(=O)(=O)Nc2nccs2)cc1 (centres undefined) | 93.2% |

| SMILES | binding response (% of control) |
| --- | --- |
| CSc1sc(C(=O)NNC(=O)c2ccc(Cl)cc2)c2c1C=CCC2 | 92.2% |
| COc1ccc(-c2ccc(CNCCCN3CCOCC3)o2)cc1Cl | 98.4% |
| CC(=O)Nc1ccc(/C=N/Nc2ccc(C(=O)c3c(C)cc4ccccn34)cc2[N+](=O)[O-])cc1 | 89.3% |
| CC(=O)N1CC[n+]2c(-c3ccc([N+](=O)[O-])cc3)csc21 | 12.8% (active) |
| O=C(Cc1cccs1)Nc1cccc(-c2nc3ccccc3[nH]2)c1 | 97.3% |
| CCCC1C(c2ccccc2)C(C#N)(C#N)C2(C#N)CC1(N)NC2=O (centres undefined) | 178% [activator] (active) |
| Cc1ccc(NC(=O)NCC(c2cccnc2)N2CCOCC2)cc1 (centres undefined) | 105% |
| CCc1nc(NCCO)c(C#N)c2c1CCCC2 | 92.9% |
| CC(=O)c1sc(NC(=O)C2=NN(c3ccccc3)C(=O)CC2)nc1C | 102% |
| COC(=O)C(C(=O)Nc1cccc(C)n1)C1CCCCCC1 (centres undefined) | 103% |
| CCN(CC)CCn1c(N)c(S(=O)(=O)c2ccccc2)c2nc3ccccc3nc21 | 104% |
| O=C(Nc1ccc(S(=O)(=O)Nc2nccs2)cc1)c1cc(=O)[nH]c2ccccc12 | 100% |
| CCN(CC)c1ccc(/C=N/NC(=O)c2cnccn2)c(O)c1 | 94.6% |
| NC(=O)Cc1ccc2c(c1)[nH]c1ccccc12 | 103% |
| COc1ccc(OC)c(-n2c(-c3ccn[nH]3)n[nH]c2=S)c1 | 102% |
| COC(=O)c1ccc(/C=N\n2c(C)nnc2C)cc1 | 82.2% |
| O=C(COC(=O)/C=C/c1ccc2c(c1)OCO2)NC1CCS(=O)(=O)C1 (centres undefined) | 98.5% |
| O=C(CCNc1n[nH]c(=O)[nH]c1=O)N/N=C\c1ccc(Br)cc1 | 100% |
| CC(Sc1nnc2c(n1)C1CCC2(C)C1(C)C)C(=O)Nc1ccccc1 (centres undefined) | 102% |
| O=C(Nc1nc2c(F)cc(F)cc2s1)C1COc2ccccc2O1 (centres undefined) | 99.5% |
| CC1Cc2ccccc2N1CC(=O)Nc1ccc(S(N)(=O)=O)cc1 (centres undefined) | 93.2% |
| C/C(=N\OCC(=O)Nc1ccc(Br)cc1)c1cccs1 | 99.8% |

— PubChem BioAssay AID1441 (NMMLSC, 2008)
